A selection: hits, their analogues and other compounds. The true share with any hit is near 3.8%.
A549 tox: A549 cytotoxicity, counter-screen for Nrf2 inhibitors; A549 ARE-Fluc cells, CellTiter-Fluor viability, 18-24 h; Potency, µM (top dose mostly 46 µM), without a hit: at the highest dose activity change, negative = cytotoxicity, hits mostly inhibitors; hit rate 0.16% among 390,000; AID 504648; further: on the % scale 0 is the no-effect control and ±100 the full control effect
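Cytotoxicity counterscreen: CellTiter-Fluor fluorescence was measured in A549 ARE_Fluc cells after 18-24 h of compound exposure in a concentration series. The subsequent BugLite luminescent read reports ARE-luciferase activity.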
IDH1 R132H inh: blocks human mutant IDH1 R132H enzyme | O75874 | IDH1-R132H enzyme, NADPH consumption, diaphorase/resazurin fluorescence | Potency, µM (doses to about 76.6 µM), for the others: top-dose activity change, negative = inhibition, hits mostly inhibitors | hit rate 0.093% among 390,000; further: on the % scale 0 is the no-effect control and ±100 the full control effect; nearly all actives have a fitted effect of over 65% in size
Target sequence (O75874 whole entry R132H, stated change not applied): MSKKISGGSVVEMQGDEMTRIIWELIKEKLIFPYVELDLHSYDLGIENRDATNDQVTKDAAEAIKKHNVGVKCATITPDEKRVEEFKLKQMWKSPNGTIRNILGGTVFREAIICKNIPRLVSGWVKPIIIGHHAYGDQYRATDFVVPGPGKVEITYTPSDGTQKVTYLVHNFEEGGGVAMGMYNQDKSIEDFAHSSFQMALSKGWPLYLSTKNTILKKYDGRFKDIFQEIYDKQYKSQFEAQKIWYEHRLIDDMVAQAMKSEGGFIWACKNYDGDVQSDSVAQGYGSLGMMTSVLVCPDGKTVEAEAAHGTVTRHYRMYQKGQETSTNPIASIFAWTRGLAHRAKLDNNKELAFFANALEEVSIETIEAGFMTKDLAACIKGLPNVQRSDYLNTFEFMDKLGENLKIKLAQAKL
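IDH1-R132H (0.5 ug/mL dispensed) in pH 7.5 Tris buffer was preincubated 30 min with compound, then given a substrate mix of 0.016 mM NADPH and 2 mM alpha-KG for 80 min at room temperature; remaining NADPH was read by diaphorase/resazurin fluorescence.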
Nrf2 ARE act: activates Nrf2 signaling. hit rate 0.31% among 410,000. AREc32 ARE-luciferase reporter (MCF7-derived line), luminescence, 24 h. AID 624171. Potency, µM (highest dose often 46.1 µM), without a hit: top-dose activation, actives largely listed as activators; further: % of control where 0% means no effect; nearly all actives have a fitted effect of over 65% in size
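AREc32 cells carrying an ARE-driven firefly luciferase, 1000 cells/well in OPTI-MEM with 5% FBS, dosed after overnight attachment and incubated 24 hr at 37 deg C. Steady-Glo luminescence read after 30 min at RT.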
ELG1 DNA repair: inhibitors of ELG1-dependent DNA repair in HEK293T cells | Potency, µM (highest dose often 46.1 µM), for inactives: at the highest dose activity change, negative = inhibition, actives largely listed as inhibitors | HEK293T ELG1-luciferase reporter, luminescence, 16 h; DNA damage induced by 5-fluorouridine | hit rate 2.3% among 330,000; further: on the % scale 0 is the no-effect control and ±100 the full control effect; nearly all actives have a fitted effect of over 55% in size
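Quantitative HTS, concentration-response format. 2,000 cells/well co-treated with 5-fluorouridine and compound, 16 hr in 5% CO2 at 37 °C; ONE-Glo luminescence read after 30 min.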
Nrf2 block: Nrf2 pathway inhibition. A549 ARE-Fluc reporter, luciferase luminescence, 18-24 h. AID 504444. hit rate 2.1% among 360,000. Potency, µM (highest dose often 46 µM), for the others: at the highest dose activity change, negative = inhibition, actives largely listed as inhibitors; further: on the % scale 0 is the no-effect control and ±100 the full control effect; nearly all actives have a fitted effect of over 60% in size
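A549 ARE_Fluc cells (5000/well, 5% FBS OPTI-MEM) pre-incubated 2 h, then treated with compounds 18-24 h at 37C/5% CO2 in concentration-response. CellTiter-Fluor viability read first; BugLite luciferase luminescence after 15 min at room temperature gives Nrf2 activity.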
Active calls of the source: *; ? = inconclusive; nt = no result shown; [ ] = remark or other dose. The call rests on the fitted dose curve; in most records, active means well fitted curve in the direction sought with a large enough effect; inconclusive means small, poorly fitted or top-dose-only effect, or another doubt; inactive means no such curve, though single readings can be large; an effect the other way counts as inactive or inconclusive. Potency means the concentration at half of the fitted maximal effect.

SMILES	A549 tox	IDH1 R132H inh	Nrf2 ARE act	ELG1 DNA repair	Nrf2 block
O=C(CSc1ccc(-c2ccccn2)nn1)Nc1ccc(F)c(F)c1	-8%	6%	4%	?	3.3µM*
COCCNc1nnnc2c1sc1nc(N3CCOCC3)c3c(c12)CC(C)(C)OC3	-5%	-3%	0%	4.1µM*	?
COc1ccc(C(=O)Nc2cc3cc(Cl)ccc3oc2=O)cc1OC	1%	0%	7%	nt	7%
COc1ccc(Cn2c(=O)n(Cc3ccco3)c(=N)c3c4c(sc32)COC(C)(C)C4)cc1	?	1%	5%	7.3µM*	?
CN(C(=O)COC(=O)/C=C/c1ccc2ccccc2n1)c1c(N)n(Cc2ccccc2)c(=O)[nH]c1=O	-1%	1%	5%	?	?
CCCn1c(NC(=O)c2ccc([N+](=O)[O-])o2)nc2ccccc21	-11%	6%	13µM*	?	1%
Cc1ccccc1-n1nc(CSc2nc3ccccc3[nH]2)c(-c2ccccc2)c1N	-27%	1%	0%	?	23µM*
Cn1nc(-c2ccncc2)nc2c(=O)n(C)c(=O)nc1-2	2.9µM*	nt	nt	nt	2.3µM*
CCN(c1ccc(C)cc1)S(=O)(=O)c1nnc(NC(=O)c2cccs2)s1	-3%	-22%	7%	nt	?
CC(C)CC(=O)Nc1c(C(=O)N2CCN(c3ccccc3F)CC2)oc2ccccc12	-12%	-7%	1%	nt	26µM*
COc1ccc(-c2nc3ccccn3c2Nc2ccccc2C)cc1	-1%	nt	nt	nt	?
COc1ccc(C(C)=O)cc1CSc1nnc(Nc2ccccc2)s1	-24%	7%	4%	15µM*	23µM*
COc1ccc(NC(=O)c2ccccc2)cc1NS(=O)(=O)c1ccc(F)cc1	15%	4%	0%	5%	-9%
CC(=O)Oc1ccccc1/C=C/c1ccc2ccccc2[n+]1C	?	-5%	11µM*	?	?
Cc1ccc(Cn2c(SCc3ccc(C(=O)N4CCCCCC4)cc3)nc3ccncc32)cc1	-14%	11%	0%	nt	15µM*
O=C(Nc1cc2nn(-c3ccccc3)nc2cc1Cl)c1ccco1	1%	12%	1µM*	?	nt
Cc1ccc(CNC(=O)CCN2C(=O)C(C)Oc3ccc(C)cc32)cc1 (stereo not given)	15%	-7%	0%	nt	17%
COc1ccc(N(C(=O)c2ccccc2F)S(=O)(=O)c2ccc3c(c2)n(C)c(=O)n3C)cc1	-1%	nt	2%	nt	26%
COc1cc(C(=O)OCC(=O)NC2CCCCC2)cc(OC)c1OC	6%	3%	3%	?	1%
Cc1cccc(-c2nc3cc([N+](=O)[O-])ccc3o2)c1	-11%	4%	10µM*	?	?
COc1ccc(-n2c(-c3ccc(Cl)cc3)cc3c2CC(C)(C)CC3=O)c(OC)c1	1%	0%	0%	nt	?
O=C(Nc1cccc(-c2nn3c(=O)cc(N4CCNCC4)nc3s2)c1)c1ccncc1	-5%	nt	nt	nt	1%
Cc1oc(-c2ccc(C(=O)NCc3ccc(F)cc3)cc2)nc1CS(=O)c1ccccc1 (stereo not given)	1%	-23%	7%	nt	?
CC(=O)Nc1ccc(OCc2cccc(C3Nc4ccccc4C(=O)N3Cc3ccco3)c2)cc1 (stereo not given)	-9%	nt	nt	nt	-14%
CCOC(=O)C1CCN(C(=O)c2sc3ncnc(N4CCC(C)CC4)c3c2C)CC1	9%	7%	0%	23µM*	?
SMILES	A549 tox	IDH1 R132H inh	Nrf2 ARE act	ELG1 DNA repair	Nrf2 block
Cc1cc(C(=O)NNc2ccccc2F)no1	2%	-2%	0%	6.5µM*	0%
COc1ccc(S(=O)(=O)Cc2ccc(C(=O)NC3CCCCCC3)o2)cc1	-10%	0%	0%	?	?
CCn1c(=O)c([N+](=O)[O-])c(N2CCN(Cc3ccc4c(c3)OCO4)CC2)c2ccccc21	3%	-3%	-1%	15µM*	?
COc1ccc(C(=O)/C=C/c2ccc(N3CCCCC3)c([N+](=O)[O-])c2)c(OC)c1	-22%	6%	13µM*	-5%	?
COc1ccc(-c2cc3c(=O)n(CC(=O)Nc4cc(C)ccc4C)ccn3n2)cc1	-1%	nt	-1%	nt	nt
COc1ccc(C(=O)NCCN2C(=O)S/C(=C\c3cccnc3)C2=O)c(OC)c1OC	3%	0%	3%	?	6%

Compound activity: PubChem BioAssay, National Center for Advancing Translational Sciences (NCATS)
